# Assay outcomes: PubChem, National Center for Advancing Translational Sciences (NCATS)
# L3MBTL1 block: qHTS Assay for the Inhibitors of L3MBTL1 | Lethal(3)malignant brain tumor-like protein 1 (Homo sapiens), Q9Y468 | AlphaScreen L3MBTL1–H3K9me1 peptide binding | Potency, µM (titrated, usually from 57.1 µM), inactives show at the top dose activity, negative = inhibition, most hits filed as inhibitors | 230,000 tested, 0.66% active; note: nearly all actives have a fitted effect of over 60% in size
# Target sequence (Q9Y468 whole entry, looked up): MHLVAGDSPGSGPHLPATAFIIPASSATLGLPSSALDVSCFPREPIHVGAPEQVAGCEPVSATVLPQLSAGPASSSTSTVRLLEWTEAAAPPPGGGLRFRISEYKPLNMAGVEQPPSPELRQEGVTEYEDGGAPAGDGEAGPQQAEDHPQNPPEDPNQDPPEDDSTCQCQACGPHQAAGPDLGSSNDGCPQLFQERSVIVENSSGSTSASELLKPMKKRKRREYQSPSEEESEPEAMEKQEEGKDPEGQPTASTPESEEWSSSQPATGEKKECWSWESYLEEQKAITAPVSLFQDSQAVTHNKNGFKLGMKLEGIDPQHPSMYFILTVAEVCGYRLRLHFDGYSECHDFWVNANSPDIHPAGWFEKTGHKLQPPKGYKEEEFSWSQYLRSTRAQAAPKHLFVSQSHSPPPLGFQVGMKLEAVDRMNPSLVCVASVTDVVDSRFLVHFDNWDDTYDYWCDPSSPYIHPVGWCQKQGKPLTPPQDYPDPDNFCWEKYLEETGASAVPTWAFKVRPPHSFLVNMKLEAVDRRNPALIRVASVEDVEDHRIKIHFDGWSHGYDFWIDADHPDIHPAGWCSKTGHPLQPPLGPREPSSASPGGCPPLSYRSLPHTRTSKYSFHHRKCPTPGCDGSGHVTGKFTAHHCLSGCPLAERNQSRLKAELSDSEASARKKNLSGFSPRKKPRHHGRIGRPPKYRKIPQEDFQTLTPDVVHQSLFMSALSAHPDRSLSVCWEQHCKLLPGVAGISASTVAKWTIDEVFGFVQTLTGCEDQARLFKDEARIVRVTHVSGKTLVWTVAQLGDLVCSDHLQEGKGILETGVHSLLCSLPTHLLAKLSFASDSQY
#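 Read-out is AlphaScreen signal from streptavidin donor and nickel chelate acceptor beads (10 ug/mL final each) bridging L3MBTL1 (50 nM) and biotinylated K9-monomethylated H3(1-15) peptide (75 nM), after 30 min compound exposure at room temperature.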
# RECQ1 inh-1: qHTS Assay for Inhibitors of RecQ-Like Dna Helicase 1 (RECQ1); 240,000 tested, 0.54% active; AID 2549, 2010; Potency, µM (series often up to 57.3 µM), for inactives: at the highest dose activity, negative = inhibition, hits mostly inhibitors; RECQ1 DNA unwinding, red fluorescence kinetic read; ATP-dependent DNA helicase Q1 (Homo sapiens), P46063;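 note: plate controls were vehicle for no effect and no enzyme for full effect; nearly all actives have a fitted effect of over 30% in size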
#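 RECQ1T1 50 nM; forked duplex (20 bp + 30-nt ss tails) 200 nM, ATP 2 mM final; pH 8.0, 2 mM MgCl2, 2.5 ug/ml poly(dI-dC); 15 min compound preincubation; discontinuous kinetic read over 2 h at RT.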
# BLM inh: qHTS Assay for Inhibitors of Bloom's syndrome helicase (BLM); recombinant BLM DNA unwinding, fluorescence dequenching; 350,000 tested, 0.2% active; Potency, µM (titrated, usually from 56.1 µM), for the others: at the highest dose activity change, negative = inhibition, most hits filed as inhibitors;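 note: plate controls were vehicle for no effect and no enzyme for full effect; nearly all actives have a fitted effect of over 35% in size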
# APE1 inh-1: qHTS Assay for Inhibitors of the Human Apurinic/apyrimidinic Endonuclease 1 (APE1). DNA repair nuclease/redox regulator APEX1 (Homo sapiens), P27695. Potency, µM (doses to about 65.8 µM), for the others: at the highest dose activity change, negative = inhibition, hits mostly inhibitors. recombinant APE1, TAMRA/BHQ-2 abasic DNA cleavage fluorescence. 350,000 tested, 0.35% active. AID 2517, 2012;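 note: plate controls were vehicle for no effect and reference inhibitor for full effect; nearly all actives have a fitted effect of over 55% in size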
#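 Enzyme (0.75 nM final) and test compound are incubated 15 min at room temperature before adding 50 nM quenched THF abasic-site duplex. Cleavage dequenches TAMRA, followed at 525/598 nm over three reads one minute apart.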
# DNA dye displace: Counterscreen for APE1 Inhibitors: Fluorescent Dye Displacement Assay. shares compounds with APE1 inh-1. DNA fluorescent dye displacement counterscreen, fluorescence. Potency, µM (titrated, usually from 28.5 µM), for inactives: at the highest dose activity change, negative = inhibition, usual class: inhibitors. 480 tested, 7% active. AID 2564, 2010;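 note: loss of thiazole orange fluorescence as the dye is displaced from duplex DNA; 0% = ThO with dsDNA and no compound and -100% = ThO without dsDNA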
# Endo IV inh: Counterscreen for APE1 Inhibitors: qHTS Assay for Inhibitors of Endonuclease IV; shares compounds with APE1 inh-1; E. coli Endo IV, fluorogenic AP-site DNA cleavage; Potency, µM (series often up to 27.1 µM), for inactives: at the top dose activity change, negative = inhibition, actives largely listed as inhibitors; 560 tested, 4% active; AID 2565, 2010;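 note: plate controls were uninhibited enzyme wells for no effect and no enzyme buffer wells for full effect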
# APE1 inh-2: Confirmation qHTS Assay for Inhibitors of the Human Apurinic/apyrimidinic Endonuclease 1 (APE1); shares compounds with APE1 inh-1; purified APE1, fluorogenic abasic-site DNA cleavage; 750 tested, 44% active; Potency, µM (titrated, usually from 57.1 µM), for inactives: at the top dose activity change, negative = inhibition, hits mostly inhibitors; note: nearly all actives have a fitted effect of over 30% in size
# APE1 FP inh: qHTS FP-Based Assay for Inhibitors of the Human Apurinic/apyrimidinic Endonuclease 1 (APE1); shares compounds with APE1 inh-1; APE1 binding to TAMRA-labelled double-stranded DNA, fluorescence polarization displacement; Potency, µM (series often up to 28.5 µM), without a hit: top-dose activity, negative = inhibition, most hits filed as inhibitors; 480 tested, 7% active; AID 2573, 2010
# RECQ1 conf: Confirmation qHTS Assay for Inhibitors of RecQ-Like Dna Helicase 1 (RECQ1); 610 tested, 28% active; RECQ1 helicase DNA unwinding, fluorescence; AID 2708, 2010; shares compounds with RECQ1 inh-1; Potency, µM (top dose mostly 229 µM), for the others: top-dose activity change, negative = inhibition, actives largely listed as inhibitors; note: nearly all actives have a fitted effect of over 45% in size
# ADP FP counter: Counterscreen for RECQ1 Inhibitors: ADP Fluorescence Polarization Displacement Assay; shares compounds with RECQ1 inh-1; ADP fluorescence polarization displacement counterscreen; Potency, µM (top dose mostly 228 µM), without a hit: top-dose activity change, negative = inhibition, most hits filed as inhibitors; 530 tested, 27% active; AID 2711, 2010; note: nearly all actives have a fitted effect of over 45% in size
# RECQ1 inh-2: Confirmation qHTS Assay for Inhibitors of RecQ-Like Dna Helicase 1 (RECQ1) - Round 2 Cherry Picks; shares compounds with RECQ1 inh-1; AID 504841, 2011; recombinant RECQ1 DNA unwinding, red fluorescence; 1,100 tested, 15% active; Potency, µM (titrated, usually from 119 µM), without a hit: at the highest dose activity, negative = inhibition, usual class: inhibitors; note: nearly all actives have a fitted effect of over 50% in size
# Active calls of the source: *; i = inactive; ? = inconclusive; nt = no result given; ! = a repeat was not active; [ ] = dose if it differs, or a comment. Hits are enriched below; roughly 0.78% of the tested compounds scored in any of these assays. Calls come from the whole dose curve; as a rule, active = well fitted curve in the direction sought with a large enough effect; inconclusive = small, poorly fitted or top-dose-only effect, or another doubt; inactive = no such curve, though single readings can be large; an effect the other way counts as inactive or inconclusive. Unless noted, % is set by controls: 0 for no effect and ±100 for the full control effect; potency is the fitted concentration of half-maximal effect.
SMILES,L3MBTL1 block,RECQ1 inh-1,BLM inh,APE1 inh-1,DNA dye displace,Endo IV inh,APE1 inh-2,APE1 FP inh,RECQ1 conf,ADP FP counter,others
Nc1ccc2c(c1Cl)C(=O)c1ccc(N)c(Cl)c1C2=O,?,?,14.1µM*,8.91µM*,6.31µM*,?,14.1µM*,?,nt,nt,RECQ1 inh-2=?
O=c1oc2c(O)c(O)cc3c(=O)oc4c(O)c(O)cc1c4c23,?,0.562µM*,2µM*,0.0447µM*!,0.0891µM*,?,0.0141µM*,28.2µM*,?,4.47µM*,
O=C(CCCN1C(=O)/C(=C\c2cccs2)SC1=S)Nc1cccc(C(=O)O)c1,nt,-4.6%,-3.0%,8.8%,nt,nt,nt,nt,nt,nt,
CC1(C)CCCN(C(=O)c2coc(=O)c(Br)c2)C1,6.31µM*,11.2µM*,29.7%,3.98µM*,nt,nt,1.26µM*,nt,20µM*,-6.4%[91.9 µM],
CC(=O)OCCNc1cc(SCc2ccco2)c2nonc2c1[N+](=O)[O-],-7.0%,7.08µM*,-19.2%,12.6µM*,-8.1%,-3.3%,14.1µM*,-6.4%,19.8%[114 µM],nt,RECQ1 inh-2=-22.9%
O=C(c1coc(=O)c(Br)c1)N1CCC(C(O)(c2ccccc2)c2ccccc2)CC1,3.1%,-17.2%,4.1%,2.0%,nt,nt,nt,nt,nt,nt,
O=C(NC(Cc1c[nH]c2ccccc12)C(=O)O)/C(=C/c1ccc(F)cc1)NC(=O)c1ccccc1 (configuration not stated),nt,-2.9%,-3.9%,0.2%,nt,nt,nt,nt,9.5%,-0.3%,
CCN(CC)C(=O)Oc1ccc(Cl)c2cccnc12,6.5%,i,1.2%,4.0%,nt,nt,nt,nt,nt,nt,
C=Cc1c(C)/c2[n-]/c1=C\c1[n-]c(c(CC)c1C)/C=c1\[n-]c3c(c1C)C(=O)C(C(=O)[O-])C=3c1[n-]c(c(C)c1CCC(=O)[O-])\C=2.[Cu].[Na+].[Na+] (configuration not stated),nt,1.12µM*,11.2µM*,nt,nt,15.8µM*,2.82µM*,nt,2.82µM*,44.7µM*,
CC(=O)O[C@H](C(=O)O[C@@H]1C[C@@H](CCC[C@H]2O[C@H](C(=O)OC(C)C)CC[C@@H]2C)O[C@@H](CC#N)C1)c1ccccc1,nt,-4.5%,2.1%,16.1%,nt,nt,nt,nt,nt,nt,
O=C(Cc1cccc2ccccc12)NN1C(=O)CSC1=S,-3.1%,-15.6%,-0.6%,-0.7%,nt,nt,nt,nt,nt,nt,
COc1cccc(C(=O)Nc2cccc(NC(=O)c3ccc(Cl)cc3Cl)c2)c1,nt,nt,-4.3%,nt,nt,nt,nt,nt,nt,nt,
CC(=O)NC1=NN(C(C)=O)C(C)(c2ccccc2)S1 (configuration not stated),31.6µM*,39.8µM*,?,2.82µM*,5.2%,-4.2%,1.41µM*,-5.9%,nt,nt,RECQ1 inh-2=-2.1%
O=C1/C(=C/C=C/c2ccco2)SC(=S)N1c1ccc(O)cc1,4.47µM*,11.2µM*,?,7.94µM*,?,20.4%,?,9.4%,?,-11.7%[91.9 µM],
O=C(CCCN1C(=O)/C(=C/c2ccco2)SC1=S)Nc1cccc(C(=O)O)c1,-86.4%,8.91µM*,?,7.94µM*,0.5%,106.5%,?,-8.8%,70.8µM*,0.2%[91.9 µM],
